Reference: PubChem BioAssay (EPA / NIEHS)
The source made the active and inactive calls. How the source made its calls: active means hit-call score of the fitted dose curve at least 0.9, where 1 is the maximum; inactive means score below 0.9.

Assay: BSK_SAg_SRB: Viability Assessment in the BioMAP Diversity Plus: SAg Assay (AID 2283096);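 further: cells read one day after compound addition; hits may be either gain or loss of signal compared with DMSO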
Settings: primary human HUVEC with PBMC
Description: BSK_SAg is a cell-based, multiplexed-readout assay that uses umbilical vein endothelium and peripheral blood mononuclear cells, a human vascular primary cell co-culture, with measurements taken at 24 hours after chemical dosing in a 96-well plate.BSK_SAg_SRB is an assay component measured in the BSK_SAg assay. It measures protein content, a form of viability reporter, as detected with absorbance signals by Sulforhodamine staining technology.Data from the assay component BSK_SAg_SRB was analyzed into 1 assay endpoint. This assay endpoint, BSK_SAg_SRB, was analyzed with bidirectional fitting relative to DMSO as the negative control and baseline of activity. Using a type of viability reporter, gain or loss-of-signal activity can be used to understand changes in the signaling. Furthermore, this assay endpoint can be referred to as a primary readout, because this assay has produced multiple assay endpoints where this one serves a signaling function. To generalize the intended target to other relatable targets, this assay endpoint is annotated to the cell morphology intended target family, where the subfamily is cell conformation.
The levels of cell surface (or secreted, indicated by the prefix "s") biomarker endpoints were measured by ELISA. Overt cytotoxicity to cells in confluent adherent cultures (all systems other than the BT system) was assessed by measuring total protein levels using sulforhodamine B (SRB) staining in parallel cultures at the time of biomarker measurements, indicated as SRB endpoints. For proliferation assays for adherent cell types, individual cell types are cultured at sub-confluence and relative cell numbers quantified by SRB staining at time points optimized for each system (48 h: 3C and CASM3C systems; 72 h: BT and HDF3CGF systems; 96 h: SAg system). SRB was performed by staining cells with 0.1% SRB after fixation with 10% TCA and reading wells at 560 nm.Viability and proliferation of PBMC (T cells) was quantified by Alamar Blue reduction for the SAg and BT systems. For PBMC viability (referred to as PBMC Cytotoxicity within the assay endpoint names), cells were plated (75,000/well in a 96-well plate) and then chemical samples added for 1 h before addition of activators, SEB and TSST-1 (20 ng/mL final concentration each). Cells were incubated for 90 h. Then, Alamar Blue (20 uL/well) (Invitrogen, Cat DAL1100) was added for 6 h, and the plates were read with a fluorescence microplate reader at 546/580 nm (excitation/emission). For PBMC proliferation, cells were plated and activated as above but incubated for only 16 h prior to addition of Alamar Blue. Plates were read after 6 h.

Row | SMILES | outcome | AC50
1 | OCCCl | inactive | 
2 | CC(C)(C)OOC(C)(C)CCC(C)(C)OOC(C)(C)C | inactive | 
3 | CC(C)(OOC(C)(C)c1ccccc1)c1ccccc1 |  | 32.7 µM (active)
4 | O=C(Oc1ccc(Br)cc1)N1CCN2CCC1CC2 | inactive | 
5 | CCCCCCCCCCCCCN1CC(C)OC(C)C1 (stereo not given) | inactive | 
6 | Cc1ccc([N+](=O)[O-])cc1 | inactive | 
7 | ClCCOCCCl | inactive | 
8 | CC(C)COC(=O)c1ccccc1C(=O)OCC(C)C | inactive | 
9 | O=[N+]([O-])C(Br)(CO)CO |  | 30.6 µM (active)
10 | Clc1ccc(C(c2ccc(Cl)cc2)C(Cl)(Cl)Cl)cc1 |  | 21.6 µM (active)
11 | CN(C)C(=O)Nc1ccc(Cl)cc1 | inactive | 
12 | COC(=O)Nc1nc2ccccc2[nH]1 |  | 9.84 µM (active)
13 | Cc1ccc(N)c(N)c1 | inactive | 
14 | O=Cc1ccco1 | inactive | 
15 | COc1cc(C=O)cc2c1[C@H](COC(N)=O)[C@]1(OC(C)=O)ON2C[C@H]2[C@@H]1N2C(C)=O |  | 4.34 µM (active)
16 | Brc1ccc(Oc2ccccc2)cc1 | inactive | 
17 | C[C@]12C=CC3=C4CCC(=O)C=C4CC[C@H]3[C@@H]1CC[C@@H]2O |  | 7.24 µM (active)
18 | N#CC(Br)(Br)C(N)=O | inactive | 
19 | Clc1ccc(C(c2ccc(Cl)cc2)C(Cl)Cl)cc1 |  | 29.5 µM (active)
20 | CCOc1cccc(C2(N3CCN(c4ccccc4)CC3)CCC(C)CC2)c1 (stereo not given) | inactive | 

Row | SMILES | outcome | AC50
21 | Nc1ccc([N+](=O)[O-])cc1 | inactive | 
22 | OCCCBr | inactive | 
23 | CC(O)CCO (stereo not given) | inactive | 
24 | CC(C)(C)C(O)(CCc1ccc(Cl)cc1)Cn1cncn1 (stereo not given) | inactive | 
25 | Cc1ccc(N=C=O)cc1N=C=O | inactive | 
26 | ClC1=C(Cl)C2(Cl)C3C(Cl)C=CC3C1(Cl)C2(Cl)Cl (stereo not given) |  | 31.7 µM (active)
27 | Clc1ccccc1Cl | inactive | 
28 | CCOC(=O)[C@]1(c2ccccc2)Oc2ccccc2[C@@H]1N | inactive | 
29 | CCN(CC)CCO | inactive | 
30 | CCCSC(=O)N(CCC)CCC | inactive | 
31 | CO[C@@H]1[C@H](OC(=O)NC(=O)CCl)CC[C@]2(CO2)[C@H]1[C@@]1(C)O[C@@H]1CC=C(C)C | inactive | 
32 | CNC(=O)Oc1cccc2c1OC(C)(C)C2 | inactive | 
33 | OCCOCCO | inactive | 
34 | Nc1ccc(N=Nc2ccccc2)cc1 | inactive | 
35 | C1=Cc2cccc3cccc1c23 | inactive | 
36 | c1ccc2c(c1)-c1cccc3cccc-2c13 |  | 29.5 µM (active)
37 | CCC[CH2][Sn]([Cl])([CH2]CCC)[CH2]CCC |  | 0.148 µM (active)
38 | O=[N+]([O-])c1ccc(Oc2ccc(Cl)cc2Cl)cc1 | inactive | 
39 | c1ccc(NNc2ccccc2)cc1 | inactive | 
40 | CC(C)(C)OOC(=O)c1ccccc1 | inactive | 
